Source: PubChem BioAssay
FAS TE block = blocks the thioesterase domain of human fatty acid synthase; AID 602261; inhibition, % at 15 µM; recombinant FAS-TE, OMFH fluorogenic substrate, fluorescence endpoint; 0.67% of 360,000 active;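 active = compounds whose normalised, plate-corrected inhibition of enzyme fluorescence in the single-dose primary screen is 50% or more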
Target sequence (P49327 whole entry, looked up, the tested form may be a part): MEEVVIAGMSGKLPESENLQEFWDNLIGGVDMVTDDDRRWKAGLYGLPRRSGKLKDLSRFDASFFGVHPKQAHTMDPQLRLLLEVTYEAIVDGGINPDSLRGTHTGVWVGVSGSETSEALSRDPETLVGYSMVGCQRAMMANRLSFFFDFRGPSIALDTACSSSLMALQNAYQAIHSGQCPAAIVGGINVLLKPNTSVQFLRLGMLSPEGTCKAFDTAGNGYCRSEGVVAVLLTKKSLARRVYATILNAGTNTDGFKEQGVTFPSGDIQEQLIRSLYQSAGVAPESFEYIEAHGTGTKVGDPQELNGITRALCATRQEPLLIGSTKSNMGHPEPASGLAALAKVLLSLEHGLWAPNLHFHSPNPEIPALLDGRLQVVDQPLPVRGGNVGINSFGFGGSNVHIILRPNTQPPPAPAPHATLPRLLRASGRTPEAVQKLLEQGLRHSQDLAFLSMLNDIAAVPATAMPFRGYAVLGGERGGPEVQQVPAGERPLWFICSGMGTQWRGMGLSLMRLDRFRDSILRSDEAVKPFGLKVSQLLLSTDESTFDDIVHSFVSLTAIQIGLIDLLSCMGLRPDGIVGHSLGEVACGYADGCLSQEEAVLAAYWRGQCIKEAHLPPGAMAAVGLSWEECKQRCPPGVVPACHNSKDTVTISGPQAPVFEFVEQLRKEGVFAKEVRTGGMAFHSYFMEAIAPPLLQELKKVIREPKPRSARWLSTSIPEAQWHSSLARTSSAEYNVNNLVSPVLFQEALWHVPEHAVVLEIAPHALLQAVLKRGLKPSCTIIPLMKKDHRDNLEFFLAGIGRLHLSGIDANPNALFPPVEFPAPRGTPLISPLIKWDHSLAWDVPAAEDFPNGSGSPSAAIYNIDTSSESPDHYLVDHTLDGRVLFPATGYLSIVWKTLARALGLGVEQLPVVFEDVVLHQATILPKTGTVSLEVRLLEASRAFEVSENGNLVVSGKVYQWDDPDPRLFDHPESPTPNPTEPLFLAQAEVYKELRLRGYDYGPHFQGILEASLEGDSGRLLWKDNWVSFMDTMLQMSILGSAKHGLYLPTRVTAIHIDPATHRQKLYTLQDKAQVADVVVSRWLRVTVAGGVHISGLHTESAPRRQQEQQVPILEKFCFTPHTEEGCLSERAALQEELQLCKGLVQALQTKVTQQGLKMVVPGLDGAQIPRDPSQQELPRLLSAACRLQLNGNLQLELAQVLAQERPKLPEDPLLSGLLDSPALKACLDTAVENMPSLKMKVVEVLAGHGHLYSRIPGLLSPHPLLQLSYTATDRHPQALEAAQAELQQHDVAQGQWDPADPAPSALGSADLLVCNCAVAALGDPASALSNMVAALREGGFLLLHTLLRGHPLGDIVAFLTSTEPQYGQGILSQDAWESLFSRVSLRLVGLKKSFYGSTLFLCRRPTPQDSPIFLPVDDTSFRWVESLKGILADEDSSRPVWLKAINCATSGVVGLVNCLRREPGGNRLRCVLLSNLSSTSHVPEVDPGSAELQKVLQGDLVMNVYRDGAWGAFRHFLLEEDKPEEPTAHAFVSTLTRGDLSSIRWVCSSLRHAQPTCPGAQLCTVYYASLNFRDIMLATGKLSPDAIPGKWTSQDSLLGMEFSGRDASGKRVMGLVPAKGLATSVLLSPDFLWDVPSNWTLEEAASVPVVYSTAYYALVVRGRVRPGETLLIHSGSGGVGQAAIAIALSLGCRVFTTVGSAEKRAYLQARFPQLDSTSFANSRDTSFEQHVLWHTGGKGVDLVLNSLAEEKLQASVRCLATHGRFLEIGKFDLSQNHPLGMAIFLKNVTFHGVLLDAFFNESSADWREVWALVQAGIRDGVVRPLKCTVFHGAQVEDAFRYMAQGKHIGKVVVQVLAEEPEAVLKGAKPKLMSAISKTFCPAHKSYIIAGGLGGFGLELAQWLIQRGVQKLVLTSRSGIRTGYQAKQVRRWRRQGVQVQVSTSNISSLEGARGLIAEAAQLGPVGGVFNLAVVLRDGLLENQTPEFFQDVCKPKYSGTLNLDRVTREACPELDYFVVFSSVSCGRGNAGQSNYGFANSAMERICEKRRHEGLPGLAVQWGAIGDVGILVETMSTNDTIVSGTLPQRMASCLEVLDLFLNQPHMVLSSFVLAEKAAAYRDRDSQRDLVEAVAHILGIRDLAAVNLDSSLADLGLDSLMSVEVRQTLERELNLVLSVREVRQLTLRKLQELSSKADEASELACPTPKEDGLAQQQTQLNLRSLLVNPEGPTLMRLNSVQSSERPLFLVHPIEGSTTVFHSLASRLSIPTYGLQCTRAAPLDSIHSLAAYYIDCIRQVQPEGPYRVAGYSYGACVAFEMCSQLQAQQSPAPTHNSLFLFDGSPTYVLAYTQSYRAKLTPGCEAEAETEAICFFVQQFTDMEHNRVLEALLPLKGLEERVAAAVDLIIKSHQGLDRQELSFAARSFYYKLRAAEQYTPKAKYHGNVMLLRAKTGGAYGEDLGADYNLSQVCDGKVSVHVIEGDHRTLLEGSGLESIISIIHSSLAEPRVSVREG
beta cell repl = induces beta-cell replication in MIN6 cells. proliferation, % at 10 µM. AID 2380. MIN6 cells proliferation, ATPlite luminescence, 48 h; cells starved in 0.2% serum; 100% = growth in 10% serum. 0.29% of 330,000 active;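 active = compounds whose signal lies at least 3.5 SD above the mean of all wells on their plate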
Calpain2 inh = inhibitors of pig calpain II; 0.37% of 220,000 active; purified calpain II, fluorogenic peptide substrate, 30 min; AID 1236; inhibition, % at 16 µM;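 active = inhibition above about 50%, limit read from the data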
aDG glyco act = increases alpha dystroglycan glycosylation; Pro5-aDG cells, alpha-DG glycosylation AlphaScreen (IIH6); 0% Pro5, 100% B10-LARGE cell signal; activation, % at 10 µM; 0.22% of 360,000 active;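 active = activation of at least 8% versus controls, or a plate z-score of at least 8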;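 also: Pro5 are CHO cells carrying HIG-tagged alpha-DG that lacks glycosylation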
TAG inh = inhibitors of triacylglycerol accumulation; H9c2 cells, Nile Red lipid (TAG) fluorescence; cells loaded with 200 µM oleic acid; inhibition, % at 12.5 µM; 0.66% of 230,000 active; AID 651582;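 active = pattern-corrected inhibition of lipid staining of at least 50% with the nuclear-stain viability signal not falling by more than 50%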
Cardio protect = protects H9c2 cardiomyocytes from peroxide injury; H2O2 injury protection, ATPLite, 2 h; protection from H2O2 cell death, % at 20 µM; 0.63% of 360,000 active; AID 588492;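 active = compounds giving at least 50% protection of heart cells from peroxide-induced death in the single-dose screen, raw or plate-pattern-corrected value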
Numbers stand for hits; . = inactive; / = not tested or not shown. A selection: hits, their analogues and other compounds. The true share with any hit is near 2.3%.

SMILES	FAS TE block	beta cell repl	Calpain2 inh	aDG glyco act	TAG inh	Cardio protect
COc1ccc(NS(=O)(=O)c2cccc(NC(=O)c3ccc(Cl)nc3)c2)cc1	.	.	.	8.5	.	.
COc1cc(/C=C/C(=O)Nc2ccc3nc4n(c(=O)c3c2)CCCC4)cc(OC)c1OC	.	.	.	.	.	54
Nc1sccc1C(=O)NCCN1CCOCC1	/	/	/	.	/	/
COc1ccccc1-c1nnc(SCC(=O)NCc2c(C)c(Cl)cc(C(C)C)c2O)o1	.	.	51	.	/	.
Cc1cc(NC(=O)c2c(F)cccc2F)n(-c2nc3ccccc3[nH]2)n1	.	.	.	.	/	.
O=c1c(Cl)c2oc3ccccc3nc-2c2ccccc12	.	.	.	6.1	.	.
COc1ccc([C@H]2[C@H](C(=O)OC(C)(C)C)N3N=Cc4ccccc4C3C23C(=O)c2ccccc2C3=O)c(OC)c1 (some centres undefined)	.	.	.	.	/	.
Cn1c(=O)c2cc(NC(=O)Cc3cccnc3)ccc2n1-c1ccc2ccccc2c1	.	/	/	.	.	.
C/C(=N\OCC(=O)N/N=C/c1ccc(C)cc1O)c1cccs1	.	.	.	.	.	63.8
Cc1ccc(O)c(C(CC(=O)NC(C)C)c2ccccc2)c1 (centres undefined)	.	.	.	.	.	.
CCN(Cc1cnn(C)c1)C(=O)CC1C(=O)NCCN1Cc1cccc(OC)c1OC (centres undefined)	.	.	.	.	/	.
O=C(NCc1ccco1)c1cnn2c(C(F)(F)F)cc(-c3cccs3)nc12	.	.	.	.	.	65
COc1ccc2nc3cc(Cl)ccc3c(Nc3ccc(O)c(CN4CCN(C)CC4)c3)c2c1	.	/	/	.	54	.
O=C(COC(=O)c1ccccc1C(=O)OCC(=O)NCCc1c[nH]c2ccccc12)NCCc1c[nH]c2ccccc12	.	.	/	.	.	62
O=C(Nc1cccc(Cl)c1)c1nc[nH]c1C(=O)NCCN(CCNC(=O)c1[nH]cnc1C(=O)Nc1cccc(Cl)c1)CCNC(=O)c1[nH]cnc1C(=O)Nc1cccc(Cl)c1	.	.	/	.	75	.
Clc1cccc(-c2cc3nc4c(c(N5CCN(c6cnccn6)CC5)n3n2)CCCC4)c1	.	.	.	.	62	.
COC(=O)Cc1ccc(NC(=O)c2ccc(C(C)(C)C)cc2)cc1	.	.	.	.	72	.
O=C(Nc1nc(-c2ccc(S(=O)(=O)N3CCCCCC3)cc2)cs1)c1cccs1	.	.	.	.	51	.
Cn1c(-c2ccc(Cl)cc2)cnc1N	.	.	.	.	/	69.2
CN(C(=O)c1sc2nc(N3CCOCC3)c3c(c2c1N)CCCC3)c1ccccc1	.	.	.	.	.	60.6
COC(=O)[C@@]12CCCCN1[C@H](c1ccc(-c3cc(C(C)=O)cs3)cc1)[C@H]1C(=O)N(C)C(=O)[C@H]12	.	.	/	.	.	56
Fc1ccc2[nH]c3c(N4CCc5ccccc5C4)ncnc3c2c1	.	.	.	.	.	.
COc1ccc(C(=O)c2no[n+]([O-])c2C(=O)c2ccc(OC)cc2)cc1	.	.	.	.	54	.
COc1cc2c(C(=O)NCc3ccccn3)cn(CC(C)C)c(=O)c2cc1OC	.	.	.	.	.	54
CCOC(=O)N1CCN(S(=O)(=O)c2ccc(C(=O)NNc3nc4cc(C)cc(C)c4s3)cc2)CC1	.	.	.	.	.	56
SMILES	FAS TE block	beta cell repl	Calpain2 inh	aDG glyco act	TAG inh	Cardio protect
CC(C)C(N)c1csc(Nc2ccc(C(=O)NCCCO)cn2)n1 (centres undefined)	.	/	/	.	.	.
CC(=O)c1ccccc1NC(=O)CN1C(=O)NC2(CCCCCCC2)C1=O	.	/	/	.	.	.
CCN(CC(=O)Nc1ccc(OC)cc1)CC(=O)N1CC(=O)Nc2ccccc21	.	.	/	.	.	.
CCNC(=O)C1(C)CCN(C(=O)c2cccc(C(F)(F)F)c2)C1 (centres undefined)	.	/	/	.	.	.
O=C(COC(=O)/C=C/c1cn(-c2ccccc2)nc1-c1ccc2c(c1)OCCO2)NC1CCS(=O)(=O)C1 (centres undefined)	.	.	.	.	.	57
O=C(Nc1ccc(S(=O)(=O)N2CCCC2)cc1)c1cccs1	.	.	.	.	.	.
O=C(Nc1nc(-c2ccc(S(=O)(=O)N3CCCC3)cc2)cs1)c1cccs1	52	.	.	.	.	.
O=C(Nc1cccc(S(=O)(=O)Nc2ccc(Cl)cc2)c1)c1ccc(Cl)nc1	.	.	.	.	.	.
C[C@H](CO)N1C[C@H](C)[C@@H](CN(C)C(=O)Nc2ccc3c(c2)OCO3)Oc2c(NC(=O)Nc3ccc4c(c3)OCO4)cccc2C1=O	54.6	.	/	.	.	.
O=C1c2ccccc2NC(c2ccc([N+](=O)[O-])cc2)N1O (centres undefined)	.	.	.	.	.	62
C=CCOc1ccc(C(=O)Nc2ncn[nH]2)cc1	.	.	/	.	.	.
Cc1cc(NC(=S)N(Cc2cccc(Br)c2)CC2CCC(C(=O)O)CC2)ccc1Cl (centres undefined)	.	/	53	.	.	.
Cc1cc(C(=O)COC(=O)c2ccc(N)c([N+](=O)[O-])c2)c(C)n1Cc1ccc2c(c1)OCO2	.	.	.	.	.	.
Cc1nnc(SCC(=O)Nc2cccc(Cl)c2)n1CC1CCCO1 (centres undefined)	.	.	/	.	/	.
COc1ccc(-n2nnnc2C2c3ccccc3C(=O)N2C2CCN(Cc3ccccc3)CC2)cc1 (centres undefined)	.	/	/	.	/	/
COc1ccc(C(=O)NNC(=O)c2ccc3ccccc3n2)cc1	.	.	/	.	.	52
CCOc1ccccc1NC(=O)NNC(=O)COc1cccc(C)c1C	.	.	/	.	.	.
C=CCN1c2ccccc2[C@]23C[C@@H](C(=O)OC)N(C(=O)C4CCC4)C2=NC(C(=O)OC)=C(C(=O)OC)[C@H]13	.	.	.	.	.	.
CNS(=O)(=O)c1cc2c3c(cccc3c1)C(=O)NC2=O	.	.	.	.	.	58
COc1ccccc1NC(=O)COC(=O)c1oc2ccccc2c1C	.	.	/	.	.	.
CC1CN(S(=O)(=O)c2ccc(C(=O)Nc3sc4c(c3C(N)=O)CCN(C)C4)cc2)CC(C)O1 (centres undefined)	/	/	.	/	/	/
Cc1ccc(S(=O)(=O)NC(=O)C2(C)CCN2C(=O)c2ccccc2CCc2ccccc2)cc1 (centres undefined)	.	/	/	.	.	.
O=C(CSc1nnc(-c2ccccc2)n1Cc1ccccc1)NNC(=O)c1ccccc1O	.	.	.	.	/	59
CCN(CC)S(=O)(=O)c1ccc(S(=O)(=O)N2CCCC(C(=O)NC3CC3)C2)cc1 (centres undefined)	.	.	/	.	/	.
O=C1C2C3C=CC(CC3)C2C(=O)N1/N=C/c1ccc(O)c(O)c1 (centres undefined)	.	.	.	.	/	.
COc1cc(/C=N/NC(=S)Nc2cccc(Cl)c2C)ccc1OCC(=O)N1CC(C)OC(C)C1 (centres undefined)	.	.	.	.	/	55
O=C(c1ccco1)N1CCN(Cc2nc3ccc([N+](=O)[O-])cc3c(=O)n2-c2ccccc2F)CC1	.	.	.	.	.	54
